Source: PubChem BioAssay
Pf Dd2 growth: Plasmodium falciparum Dd2 growth inhibition. P. falciparum Dd2 growth, SYBR Green, 72 h. Potency, µM (doses to about 28.9 µM), inactives show at the highest dose activity, negative = inhibition, usual class: inhibitors. 120,000 compounds, 4.3% hits. AID 1347417; active = well fitted inhibition curve with a large enough effect;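 note: plate controls were DMSO vehicle for no effect and reference drug for full effect; nearly all actives have a fitted effect of over 65% in size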
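Readout: SYBR Green fluorescence, 485 nm excitation, 535 nm emission, after ~16 h lysis at 37C. Before that, Dd2-infected red cells (2.5% hematocrit) grew 72 h with compound, 29 uM top final concentration.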
The depositor's hits bear a star; [ ] = another dose, or the depositor's remark. This excerpt belongs to a sample that is enriched for hits. Potency is the fitted concentration of half-maximal effect.

Screening Cc1cc(C)n(CC(=O)N[C@@H]2CN(c3ncccn3)C[C@H]2CN(C)C)n1 returned Pf Dd2 growth 6%.
`CN(C(=O)Nc1ccccc1)C1CCCc2ccccc21` (stereo not given) gave Pf Dd2 growth 16µM*.
`Cc1ccsc1CN(Cc1ccc(CN(C)S(C)(=O)=O)o1)CC(C)C` gave Pf Dd2 growth 8.9µM*.
CC(C)(C)C(=O)NC1CCN(c2nc3ncccc3o2)CC1 was read as Pf Dd2 growth -16%[44.1 µM].
For Cc1ccc(C)c(CN2CCC(CNC(=O)Nc3ccc(Br)cc3F)CC2)c1 the results were Pf Dd2 growth 8.9µM*.
CCC1CCCCN1C(=O)CSc1nc(-c2ccc(OC)c(OC)c2)cc(C(F)(F)F)n1 (stereo not given) was read as Pf Dd2 growth inactive.
`O=C(CC1CCN(C(=O)NC2CCCCC2)C1)NCc1ccccc1` (stereo not given) gave Pf Dd2 growth 10%.
`OC1(CN2CCCCC2)CCN(Cc2cccc(F)c2F)C1` (stereo not given) gave Pf Dd2 growth inactive.
For CCc1cc(N(C)Cc2ccc(OC)c(OC)c2)n2nccc2n1 the results were Pf Dd2 growth -4%.
CN1CC2(CCN(C(=O)c3n[nH]c4ccccc34)CC2)CC1C(=O)N1CCOCC1 (stereo not given) was read as Pf Dd2 growth 9%.
Screening Cc1ccc(C2(O)CCN(C(=O)C(=O)c3cccnc3)CC2)nc1 returned Pf Dd2 growth -7%.
Screening CNc1nc(C(=O)N2CCC3(CC2)c2nc[nH]c2CCN3C)cs1 returned Pf Dd2 growth 20%.
CC1(C)[C@H](Cc2cc(CO)on2)C[C@@H]1NC(=O)C1CCC1 was read as Pf Dd2 growth 1%[44.1 µM].
Screening Cc1ccc(C)c(NC(=O)CSc2nccn2-c2cccc(C)c2C)c1 returned Pf Dd2 growth 3.5µM*.
For Cc1cc(N2CCCCC2)nc2ccc(NC(=O)c3ccc(F)cc3)cc12 the results were Pf Dd2 growth inactive.
Screening CCOc1ccccc1NC(=O)Cn1c(N2CCN(c3ccccc3)CC2)nc(C)cc1=O returned Pf Dd2 growth 5.6µM*.
`CCNC(=O)N1CCC(c2noc(COc3ccc(C)cc3)n2)CC1` gave Pf Dd2 growth 10µM*.
Screening COc1ccc(CCC(=O)NC2CCc3nnc(C)n3CC2)cc1OC (stereo not given) returned Pf Dd2 growth 25%.
For O=C1NC2(CCN(Cc3ccccc3C(F)(F)F)CC2)Oc2ccccc21 the results were Pf Dd2 growth inactive.
For CC(C)c1ccc(CN2CCc3ncc(C(=O)Nc4ccccc4)n3CC2)cc1 the results were Pf Dd2 growth 13µM*.
For COc1cccc(S(=O)(=O)NCC2Cn3cccc3C(=O)N2C)c1 (stereo not given) the results were Pf Dd2 growth -5%.
CC(C)C(=O)NCC1Cn2cccc2C(=O)N1Cc1ccccc1 (stereo not given) was read as Pf Dd2 growth inactive.
For Cc1ccc(C)c(Cn2c3ccccc3c3cnn(CC(=O)NCC(C)c4ccccc4)c(=O)c32)c1 (stereo not given) the results were Pf Dd2 growth 18%.
`COc1ccc(Nc2cnc3ccc(-c4cccc(CO)c4)nn23)cc1` gave Pf Dd2 growth inactive.
COc1cccc(CC(=O)N2CCC3(CC2)CC(N(Cc2ccccc2)C2CC2)CCO3)c1 (stereo not given) was read as Pf Dd2 growth -17%.
CC(=O)N1CCC(CC(=O)N[C@@H]2CN(C)C[C@H]2CN(C)C)CC1 was read as Pf Dd2 growth -2%.
Screening Cc1ccc2[nH]c(=O)c(CCC(=O)O)cc2c1 returned Pf Dd2 growth 21%.
For CCCCNC(=O)c1cn(C)c2ccc(S(=O)(=O)N3CCCC3)cc2c1=O the results were Pf Dd2 growth -5%.
For O=C1c2[nH]nc(-c3ccccc3O)c2C(c2ccc(F)cc2)N1CCO (stereo not given) the results were Pf Dd2 growth -9%.
`COc1ccc(OC)c(S(=O)(=O)N2CCC(n3cnnc3C)CC2)c1` gave Pf Dd2 growth -23%.
`COc1ccccc1CNC(=O)C1Cn2cccc2C(=O)N1Cc1cccnc1` (stereo not given) gave Pf Dd2 growth 4.5µM*.
For O=C(CC1CCN(C(=O)c2ccccc2F)C1)NC1CC1 (stereo not given) the results were Pf Dd2 growth 2%.
Cc1nn(C)c2ncc(C(=O)O)c(NC3CC(c4cc(=O)[nH]cn4)C3)c12 (stereo not given) was read as Pf Dd2 growth 3%.
O=C(c1nccnc1C(=O)N1CCC2(CCCNC2)C1)N1CCCCC1 (stereo not given) was read as Pf Dd2 growth 0%.
CCc1ccc(C(=O)N2[C@@H]3CC[C@H]2CC(NC(=O)c2cnc(C)cn2)C3)cc1 (stereo not given in full) was read as Pf Dd2 growth inactive.
Screening COCC1CN(C(C)=O)CC12CCN(Cc1c[nH]c3ccccc13)CC2 (stereo not given) returned Pf Dd2 growth -6%.
`O=C(Nc1ccncn1)[C@@H]1C[C@@H](c2ccc(F)cc2)N(Cc2ccccc2)C1` gave Pf Dd2 growth inactive.
Screening CN(C(=O)c1ccccc1)C1CCCc2ccccc21 (stereo not given) returned Pf Dd2 growth inactive.
CCn1c2c(c(=O)n1-c1ccccc1)CCN(C(=O)Cc1ccc3c(c1)OCO3)C2 was read as Pf Dd2 growth -11%[44.1 µM].
`CCCCN(C)CCNC(=O)C1CCN(c2nc3ccc(CC)cc3s2)CC1` gave Pf Dd2 growth 10µM*.
CO[C@H]1[C@H](NC(=O)c2cc3ccccc3[nH]2)c2ccccc2C12CCNCC2 was read as Pf Dd2 growth -5%.
`COCc1nc(C2CCN(C(=O)Nc3ccc4c(c3)OCCO4)C2)no1` (stereo not given) gave Pf Dd2 growth -21%.
For COCCN1CCCCCC(O)c2cc(C(=O)NCC(C)C)ccc21 (stereo not given) the results were Pf Dd2 growth -11%.
Cc1cc(C)cc(NC(=O)CCCn2c3ccccc3c(=O)c3ccccc32)c1 was read as Pf Dd2 growth 10µM*.
Screening COc1ccc(-c2nc3c(C)cccc3cc2CN2CCC(O)CC2)cc1OC returned Pf Dd2 growth -7%.
CCN(CC)[C@H]1C[C@@H](Cc2cc(CO)on2)C1(C)C was read as Pf Dd2 growth -25%[44.1 µM].
Screening CN1C(=O)CC(C(=O)O)C12CCN(Cc1cnn(-c3ccc(F)cc3)c1)CC2 (stereo not given) returned Pf Dd2 growth -3%.
Cc1cccc(N2CCN(c3ncnc4onc(C)c34)CC2)c1C was read as Pf Dd2 growth -5%.
`COc1ccc(C2C(C(=O)Nc3ccccc3)=C(C)Nc3c(C(=O)Nc4ccccc4)cnn32)cc1` (stereo not given) gave Pf Dd2 growth 3.5µM*.
`Cc1ccc(C(=O)N2CCCC3(COc4ccccc4C(=O)N3)C2)cc1` (stereo not given) gave Pf Dd2 growth -9%[44.1 µM].
COCC(=O)NC[C@H]1CCN(Cc2cccn2C)C[C@H]1N(C)C was read as Pf Dd2 growth inactive.
For Cc1noc(C)c1[S+](=O)([O-])N1CCC(c2nn(-c3ccccc3)c(=O)[nH]2)CC1 the results were Pf Dd2 growth -17%.
COCC(=O)N1CCN2C(=O)c3cc(-c4ccc5c(c4)OCO5)ccc3NC(=O)[C@H]2C1 was read as Pf Dd2 growth inactive.
